Compound activity as filed in PubChem BioAssay.
An excerpt weighted towards active compounds, which were near 6.5% of everything screened.
TGFb SMAD3 inh: TGF-b pathway inhibition; HepG2 CAGA-GFP TGF-b/SMAD3 reporter, GFP fluorescence, 18 h; TGF-beta stimulated, 500 pg/mL final; 410,000 compounds, 1.2% hits; Potency, µM (top dose mostly 46.1 µM), inactives show top-dose activity, negative = inhibition, most hits filed as inhibitors; further: potency means the concentration at half of the fitted maximal effect; on the % scale 0 is the no-effect control and ±100 the full control effect; nearly all actives have a fitted effect of over 65% in size
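Inhibition was scored as loss of TGF-beta-induced (500 pg/mL final, 18 hours, 37 degrees C) GFP in HEPG2 cells carrying a CAGA-GFP reporter, in DMEM with 1% FBS. Well GFP was summed per cell; Activity was normalised to unstimulated and stimulated DMSO wells, then concentration-response fitting.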
Giardia kill: kills Giardia lamblia; Giardia lamblia trophozoite viability; activity change, % at 7.66 µM, hits read low; AID 540267; 340,000 compounds, 0.15% hits; in the data active means activity change below about -80%; inconclusive means between about -30% and that limit;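 further: parasites exposed to compound for two days anaerobically before the ATP read; on the % scale 0 is the no-effect control and ±100 the full control effect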
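Media and compound were dispensed first, then trophozoites at 100 cells/well; plates sat 48 hrs at 37 deg C without oxygen before ATP luminescence reagent was added and read after 15-30 min at room temperature.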
HT1080-NT tox: kills 2HG-producing HT-1080-NT fibrosarcoma cells. 360,000 compounds, 1.6% hits. Potency, µM (top dose mostly 46.1 µM), inactives show top-dose activity, negative = less viability, hits mostly cytotoxic. AID 686970. HT-1080-NT fibrosarcoma viability, CellTiter-Glo ATP luminescence, 48 h;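 further: NT is the 2HG producing partner of a matched IDH1 knockdown line; potency means the concentration at half of the fitted maximal effect; 0% = DMSO-treated cells and -100% = media-only wells without cells; nearly all actives have a fitted effect of over 55% in size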
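HT-1080-NT; 750 cells/well; 5% FBS RPMI; 48 h compound, 37 degrees C; CellTiter-Glo luminescence; curve fitting and curve-class assignment.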
IL1B secr inh: blocks inflammasome-driven IL-1 beta release | THP-1 LPS/ATP IL-1B secretion, AlphaLISA, 16 h; stronger effect = lower value | 360,000 compounds, 4.7% hits | activity change, % at 57.5 µM; in the data active means activity change below about -50%; inconclusive means mostly about -30% to -49%; further: on the % scale 0 is the no-effect control and ±100 the full control effect
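Secreted IL-1B measured by AlphaLISA bead assay after 16 h compound exposure of THP-1 cells; compounds (final up to 57.5 uM) added 1 h before LPS (250 ng/mL) and ATP (1.25 mM) stimulation; lower signal means less secretion.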
HT1080 IDH1KD tx: kills HT-1080 cells with IDH1 knockdown; HT-1080 IDH1 knockdown viability, ATP luminescence, 48 h; AID 686971; Potency, µM (titrated, usually from 46.1 µM), for the others: at the highest dose activity, negative = toxicity, actives largely listed as cytotoxic; 360,000 compounds, 2% hits;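 further: potency means the concentration at half of the fitted maximal effect; 0% = DMSO wells and -100% = cell-free medium wells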
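After a 2 h attachment period, IDH1KD HT-1080 cells took pin-transferred compound for 48 h at 37 °C; ATP-based luminescence after 10 min room-temperature reagent incubation reported viability.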
HepG2 viability: kills HepG2 cells in TGF-b inhibitor counter-screen; HepG2 CAGA-GFP viability, ATP luminescence, 18 h; Potency, µM (series often up to 46.1 µM), without a hit: at the highest dose activity change, negative = cytotoxicity, usual class: cytotoxic; 410,000 compounds, 0.76% hits; AID 588856; further: potency means the concentration at half of the fitted maximal effect
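HepG2 CAGA-GFP cells (1000/well, DMEM with 1% FBS) received compound, then TGF-beta at 500 pg/mL final, and were incubated 18 hours at 37 degrees C. Viability was read by CellTiter-Glo luminescence. Media-only wells were set as complete cell-killing and DMSO as no toxicity.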
* hit, by the source's call; i = inactive; u = inconclusive; x = no result given. Unless noted, the call rests on the fitted dose curve; in most records, active means well fitted curve in the direction sought with a large enough effect; inconclusive means small, poorly fitted or top-dose-only effect, or another doubt; inactive means no such curve, though single readings can be large; an effect the other way counts as inactive or inconclusive.

SMILES | TGFb SMAD3 inh | Giardia kill | HT1080-NT tox | IL1B secr inh | HT1080 IDH1KD tx | HepG2 viability
Cc1cc(C(=O)Nn2c(-c3ccc(Br)cc3)nc3ccccc3c2=O)ccc1[N+](=O)[O-] | 13µM* | 8 | 33µM* | 25 | u | -31%
Cc1ccc(S(=O)(=O)/C=C2\OCc3ccccc32)cc1 | x | x | 0% | -12 | 16% | x
N#CC(C(=O)Nc1cccc(Cl)c1)=C1Nc2ccccc2N1 | -10% | 27 | u | -9 | u | -2%
CC[C@H](C)NC(=O)c1ccc(Cn2c(=S)[nH]c3c([nH]c4ccc(OC)cc43)c2=O)cc1 | 0% | 10 | 0% | -2 | 1% | 3%
C#CCOCCOCCOCCNc1nc(N2CCOCC2)nc(N2CCN(C(=O)[C@H](CCCCN)n3cc(CN)nn3)CC2)n1 | 4% | 0 | 0% | -13 | 6% | 10%
COc1cc(C(=O)Nc2ccc3c(c2)N(C2CCCC2)C(=O)c2ccccc2S3)cc(OC)c1OC | u | x | x | x | x | -7%
COc1ccccc1/C=C/c1nc(S(=O)(=O)c2ccccc2)c(N(C)C)o1 | 2% | -12 | 10% | -62* | 5% | 5%
Cc1cc(SCC(=O)c2ccc(O)c(O)c2)n2nc(C)c(-c3ccccc3)c2n1 | 18µM* | 32 | 8.2µM* | 0 | 9.2µM* | -28%
O=C(NNC(=S)Nc1ccccc1)c1cc(Br)ccc1Cl | 14µM* | -1 | -3% | i | -2% | -16%
Cc1cc(C)cc(NC(=O)Cn2nnc(C(=O)NCc3ccc4c(c3)OCO4)c2N)c1 | 1% | -4 | 18µM* | 64 | u | 2%
Cc1ccc(-c2csc(N3CCN(c4cc5c(cc4Cl)nc(-c4ccncc4)n5CCN4CCCCC4)CC3)n2)cc1 | u | 4 | u | -59* | -14% | -25%
CC(=O)Nc1ccc(Nc2nc(-c3sc(NC(C)=O)nc3C)cs2)cc1 | -7% | 3 | 0% | -95* | -27% | -13%
CC(=O)Nc1nc(C)c(-c2csc(Nc3cccc(C(C)=O)c3)n2)s1 | u | 5 | u | -79* | -4% | -12%
CC(C)(C)NCc1cc(Cl)ccc1OCc1ccccc1F | -2% | -11 | -24% | -144* | -26% | -14%
CCn1nnnc1SCC(=O)N1c2ccccc2CCc2ccccc21 | 12% | 12 | 8% | 31 | 3% | 6%
COc1ccc(NC(=O)/C(C#N)=C/c2c(C)nn(-c3ccc(F)cc3)c2Cl)cc1Cl | -5% | -3 | -1% | -55* | 1% | 15%
CCN(CC)S(=O)(=O)c1ccc(N2CCOCC2)c(NC(=O)C23CC4CC(CC(Cl)(C4)C2)C3)c1 | 12% | 1 | 1% | 4 | -2% | 2%
CCc1ccc(CN(C)C(=O)c2cc(=O)c3ccccc3o2)cc1 | -27% | -2 | -11% | 2 | -8% | -13%
Cc1ccc(-c2c[n+](CC(=O)Nc3nc(-c4ccc(F)cc4)cs3)c3n2CCC3)cc1 | u | -19 | 21µM* | -100* | 23µM* | 18µM*
C[C@@H]1CN([C@H](C)CO)S(=O)(=O)c2ccc(Br)cc2O[C@@H]1CN(C)C(=O)Nc1ccc(C(F)(F)F)cc1 | u | x | u | -70* | u | -39%
Cc1cc(Nc2cccc(C(F)(F)F)c2)nc2ccc(NC(=O)c3cccc(Cl)c3)cc12 | u | x | x | x | x | 13µM*
CC1=C(C(=O)OC2CCCCC2)C(c2ccc(F)cc2)NC(=O)N1 (stereo not given) | -8% | 2 | -1% | -53* | -22% | -12%
Cc1ccc(SCCC(=O)Nc2ccccc2C(=O)N2CCOCC2)cc1 | 3% | -5 | -2% | 29 | -3% | -49%
COc1cc(/C=C/C(=O)O)cc(OC)c1O | 14% | -3 | -6% | 17 | -20% | -24%
